Test results as given in PubChem BioAssay (NCATS).
Results filed as inconclusive are left out. Activity calls are given as the source filed them. The call rests on the fitted dose curve; tested in HEK293 reporter line.

assay: qHTS for Inhibitors of the Functional Ribonucleoprotein Complex (vRNP) of Lymphocytic Choriomeningitis Arenaviruses (LCMV): Viability assay - alamar blue signal for LCMV Primary Screen (AID 1347085); details: alamar blue viability counter-screen, LCMV vRNP screen cells; series mostly up to 57.5 µM; activity change, negative = lower viability: at the top concentration; further: nearly all actives have a fitted effect of over 80% in size
On the % scale 0 is the no-effect control and ±100 the full control effect.

Row | SMILES | activity change, negative = lower viability
1 | COCCOCCOCCOCCOC | 25.5% [at 115 µM] (inactive)
2 | COc1cc2oc(=O)ccc2cc1[C@H](O)[C@@H](O)C(C)(C)O | -0.487% (inactive)
3 | COc1ccc(C[C@H]2c3cc(O)c(OC)cc3CC[N+]2(C)[O-])cc1O (stereo partly specified) | 1.39% (inactive)
4 | O=C(Nc1ncc(SCCN2CCCC2)s1)[C@]1(c2ccc(S(=O)(=O)C3CC3)cc2)C[C@@H]1C1CCCCC1 | -2.14% (inactive)
5 | CC(C)c1noc(N2CCC(COc3ccc(-c4ccc(S(C)(=O)=O)cc4)nc3)CC2)n1 | 1.43% (inactive)
6 | COc1cc(C(=O)O)ccc1O | 8.92% (inactive)
7 | CC(=O)C1CCC2C3CCC4=CC(=O)C=CC4(C)C3CCC12C (stereo unspecified) | 45.2% (inactive)
8 | O=C(O)[C@@H]1Cc2c([nH]c3ccccc23)C2CCC(=O)N21 (stereo partly specified) | -1.49% (inactive)
9 | C=C1C2C[C@H](O)C(C)(C)[C@@]2(O)[C@H](O)C[C@]23C[C@@](C)(O)[C@H](CC[C@H]12)[C@H]3O (stereo partly specified) | 8.92% (inactive)
10 | CN1CC(=O)N2C(Cc3c([nH]c4ccccc34)[C@H]2c2ccc3c(c2)OCO3)C1=O (stereo partly specified) | -0.0396% (inactive)
11 | CC1CC(C)C(=O)C1=O (stereo unspecified) | 2.26% [at 115 µM] (inactive)
12 | COC1[C@@H](OC)C[C@H](C)[C@@H](OC)C2=CC(=O)C=C(NC(=O)/C(C)=C/C=C\[C@H](OC)[C@@H](OC(N)=O)/C(C)=C/[C@@H]1C)C2=O (stereo partly specified) | 15.6% [at 5.82 µM] (inactive)
13 | COc1ccc(CC(=O)c2ccc(OC3OC(CO)C(O)C(O)C3O)cc2O)cc1 (stereo unspecified) | 17% (inactive)
14 | COc1c2c(c(OC)c3c1c(=O)c1ccccc1n3C)OCO2 | 1.81% (inactive)
15 | C[C@H]1CCC2[C@](C)(CO)[C@@H](O)CC[C@]2(C)[C@@]12CCC(CO)(CCO)O2 (stereo partly specified) | 1.15% (inactive)
16 | CC(C)=CC(=O)O | 17.1% [at 115 µM] (inactive)
